# Measured values as given in PubChem BioAssay AID602432 (Southern Research Specialized Biocontainment Screening …, 2012).
# Results with a measured potency or affinity are listed apart. Inconclusive results are not listed. The source made the active and inactive calls. The rule behind the calls is not given here.
# Assay: HepG2 cell cytotoxicity, cytotoxicity control, set 6 (AID 602432)
# Details: series mostly up to 50 µM
row,Compound,outcome
1,O=C(CSc1nc2ccccc2c(=O)[nH]1)NC1CCCCC1,inactive
2,O=C(c1ccc(CNc2c(N3CCOCC3)c(=O)c2=O)cc1)N1CCC(c2ccccc2)CC1,inactive
3,CC(C)CCNC(=O)CSc1nc2ccccc2c(=O)[nH]1,inactive
4,CC1CCCN(c2c(NCc3ccc(C(=O)N4CC=C(c5ccccc5)CC4)cc3)c(=O)c2=O)C1 (configuration not stated),inactive
5,O=C(c1ccc(CNc2c(N3CCOCC3)c(=O)c2=O)cc1)N1CCN(c2ccccc2)CC1,inactive
6,O=C(NCc1ccc(C(=O)N2CCN(c3ccccc3)CC2)cc1)NC1CCCCC1,inactive
7,O=C(c1ccc(CNc2c(N3CCCC3)c(=O)c2=O)cc1)N1CCN(c2ccccc2)CC1,inactive
8,CC(C)CCNC(=O)CSc1nc2c(c(=O)[nH]1)CCCCC2,inactive
9,O=C(CSc1nc2c(c(=O)[nH]1)CCC2)NC1CCCCC1,inactive
10,COC(=O)C(Cc1ccccc1)NC(=O)CSc1nc2ccccc2c(=O)[nH]1 (configuration not stated),inactive
11,O=C(CSc1nc2ccccc2c(=O)[nH]1)NC1CCOCC1,inactive
12,O=C(CSc1nc2c(c(=O)[nH]1)CCCC2)NC1CCCCC1,inactive
13,COc1ccc(NC(=O)NCc2ccc(C(=O)N3CCC(c4ccccc4)CC3)cc2)cc1,inactive
14,CC(C)CCNC(=O)CSc1nc2c(c(=O)[nH]1)CCCC2,inactive
15,O=C(CSc1nc2c(c(=O)[nH]1)CN(Cc1ccccc1)CC2)NC1CCCCC1,inactive
16,O=C(c1ccc(CNc2c(N3CCCC3)c(=O)c2=O)cc1)N1CCC(c2ccccc2)CC1,inactive
17,COCCNC(=O)CSc1nc2ccccc2c(=O)[nH]1,inactive
